Not all results are given here.
aSyn UTR act = Activators via SNCA 5'UTR binding, MLPCN; alpha-synuclein 5'UTR reporter, activators screen; activity score, % (tested at 7.5 µM), hits read low; 300,000 tested, 7.1% active; in the data active = activity score below about -60%
A number is an active result; - = inactive.

SMILES | aSyn UTR act
COc1cc(C(=O)NC(=S)NNC(=O)c2cnccn2)cc(OC)c1OC | -
Cc1cc(NC(=O)COc2cccc(C)c2C)no1 | -66
CCOc1ccc(C(=O)NC(=S)Nc2ccccn2)cc1[N+](=O)[O-] | -104
OCCCCCN=c1cc(-c2ccccc2)oc2ccc(Cl)cc12 | -746.8
O=C(CC(=O)c1ccccc1O)c1ccc(F)cc1 | -74.8
N/C(=N\OC(=O)c1ccc(Br)cc1)c1ccccc1 | -189.9
O=C(Cc1ccccc1F)Nc1nc(-c2cccs2)cs1 | -77.8
ClC(=C\c1ccccc1)/C=N/N1CCN(c2ccccn2)CC1 | -222
CCc1ccc2c(c1)/C(=N/N(C)C(=S)NC)C(=O)N2 | -71
C/C(=N\NC(=O)c1n[nH]c2c1CCC2)c1cccs1 | -
CSc1nsc(SCC(=O)Nc2ccc3c(c2)OCCO3)n1 | -136
O=C(N/N=C/C(Cl)=C\c1ccccc1)c1ccco1 | -224
O=C(N/N=C\c1ccc(Cl)s1)C1COc2ccccc2O1 (stereo not given) | -66.7
Fc1ccc(NCc2cn3ccccc3n2)cc1 | -174
CN1C=C/C(=C\c2cc[n+](C)c3ccccc23)c2ccccc21 | -
COc1ccc(-c2cn3cccnc3n2)cc1Br | -66
NS(=O)(=O)c1ccc(N/C=C\C(=O)c2ccc(F)cc2)cc1 | -118
Cc1ccc2nc(NNC(=O)c3ccc(S(=O)(=O)N4CCc5ccccc5C4)cc3)sc2c1 | -
CCOC(=O)c1ccc(S(=O)(=O)NCCN(CC)CC)cc1 | -
CN(CC(=O)N1CCc2ccccc21)S(=O)(=O)c1cccs1 | -130
CCc1ccc(NC(=O)c2ccccc2Br)cc1 | -144.3
CCOC(=O)c1ccc2c(c1)NCc1cccc(OC)c1O2 | -129
CCOc1ccc2nc(NC(=O)c3ccccn3)sc2c1 | -
c1ccc(-c2nc(-c3cccnc3)cs2)cc1 | -109
Cc1ccc(CSc2nc3ccncc3[nH]2)cc1 | -
SMILES | aSyn UTR act
Cc1ccc2[nH]c(C(=O)N3CCCCC3)cc2c1 | -97.6
Cc1cc(C)n(-c2nc(NCC(C)O)c3c4c(sc3n2)CCCC4)n1 (stereo not given) | -62
COc1c(O)ccc(/C=C(\C#N)c2nc3ccccc3[nH]2)c1[N+](=O)[O-] | -92
CCN(CC)c1ccc2c(cc1=O)[C@@H](NC)CCc1cc(OC)c(OC)c(OC)c1-2 | -
C#CC(=O)N(c1ccc(OC)cc1OC)C(C(=O)NC1CCCC1)c1cccs1 (stereo not given) | -
CC1CCN(c2ccc(C(=O)NCc3cccs3)cn2)CC1 | -106
O=C(N/N=C/c1cn(-c2cccs2)nc1-c1ccccc1)c1ccccc1Br | -73.4
CC(C)c1ccc(NC(=O)N2CCc3ccccc3C2)cc1 | -261
C/C(=N\NC(=O)c1cccs1)c1ccc2ccccc2c1 | -92
O=C(CNC(=O)c1ccco1)Nc1ccc(Cl)cc1 | -69.6
N=C(N)c1ccc(OCCCCCOc2ccc(C(=N)N)cc2)cc1 | -
C=CCN=c1scc(C)n1/N=C/c1ccc(O)c(O)c1 | -156
Cc1ccc(-n2c(C)cc(/C=C3\SC(=O)NC3=O)c2C)cc1 | -174
COC(=O)c1sc2nc3c(cc2c1N)COC(C)(C)C3 | -131
CCC(=O)Nc1ccc2oc(-c3ccccc3Br)nc2c1 | -186
O=C(Nc1cccc2ccccc12)c1ccc([N+](=O)[O-])o1 | -179
CC1Oc2cc3oc4c(O)c(O)ccc4c(=O)c3c(O)c2C1(C)C (stereo not given) | -150
COc1ccc(NS(=O)(=O)c2cc(C)ccc2NC(=O)c2cc(C)oc2C)cc1 | -
N/C(=N\OC(=O)CSc1ccccc1)c1ccc([N+](=O)[O-])cc1 | -121.0
C/C(=N\NC(=O)C(C)n1nc(C)c([N+](=O)[O-])c1C)c1ccccc1O (stereo not given) | -
C/C(=N\NC(=O)CC(C)C)c1ccc(N2CCCCC2)cc1 | -62
Cc1ccc(NC(=O)CNCc2cccs2)c(Br)c1 | -119.2
O=C(Nc1ccon1)c1sc2cc(Cl)ccc2c1Cl | -84.3
COc1ccc(C(=O)Nc2nc3c(s2)Cc2cc(OC)ccc2-3)cc1 | -108.7
CNC(=O)c1c(NC(=O)c2nc3ccccc3s2)sc2c1CCC2 | -256
SMILES | aSyn UTR act
Cn1c(=O)c(C(=O)c2ccc(S(C)(=O)=O)c(Cl)c2Cl)c(O)c2ccccc21 | -85
CCCOc1ccc(/C=N/Nc2cccc([N+](=O)[O-])c2)c(O)c1 | -164
N/C(=N\OC(=O)c1ccc2ccccc2c1)c1ccccc1Cl | -140.3
O=C(N/N=C/c1cc2c(cc1Br)OCO2)c1c[nH]c2ccccc12 | -82
Cc1ccc(-c2csc(NC(=O)N3CCOCC3)n2)cc1 | -103.5
CCOC(=O)c1ccc2[nH]c(C)c(C)c2c1 | -85.9
Cc1ccc2c(c1)sc1nc(=O)n(-c3cccc(Cl)c3)c(=O)n12 | -208.6
O=C(CNC(=O)c1ccccc1Cl)c1ccccc1 | -113
Cc1ccc(NC(=O)c2cc(N(C)C)ccc2[P+](=O)O)cc1 | -154.5
CN(C)c1ccc(P(=O)(Nc2ccccc2)N2CCOCC2)c(NC(=O)c2cccs2)c1 (stereo not given) | -100
S=c1[nH]c(-c2ccccc2)cn1/N=C/c1ccccc1Br | -83
Cc1ccc(C(=O)Cn2ncsc2=N)cc1 | -164
COc1ccc(/C=C2/SC(=S)N(CC(=O)O)C2=O)cc1OCc1ccc(Cl)cc1 | -131.6
COC(=O)c1cc(CSc2nc3ccccc3[nH]2)oc1C | -173
O=C(Nc1cccc2ccccc12)/C(Cl)=C/c1ccccc1 | -80.9
CCOc1ccccc1C(=O)N1CCN(c2cccc(Cl)c2)CC1 | -
Clc1ccc(Cn2ccc(C3CC3)n2)cc1 | -95
CCCCOc1ncnc2c1[nH]c1ccc(OC)cc12 | -214
O=C1CC(c2ccccc2)Sc2nc3ccccc3n21 (stereo not given) | -196
Cc1ccc(C)c(OCC(=O)Nc2cccc(C(=O)O)c2)c1C | -110
Fc1ccc(C[n+]2csc3ccccc32)cc1 | -108.8
O=C(NCCc1c[nH]c2ccccc12)c1cc(Cl)c2c(c1)OCO2 | -110
COc1cc(CNCc2ccccn2)ccc1OCc1ccc(Cl)c(Cl)c1 | -114
CCCCOc1ncnc2c1[nH]c1ccccc12 | -81
CC1CCCCN1C(=O)CSc1nnc(-c2ccccc2O)o1 (stereo not given) | -84
SMILES | aSyn UTR act
Cc1ccccc1-c1nc2cc(NC(=O)C3CC3)ccc2o1 | -150
CC(C)CNC(=O)c1cc(-c2ccc(Cl)c(Cl)c2)on1 | -118
O=C(Cc1ccc(-c2ccccc2)cc1)NCc1ccccc1 | -
COc1cccc(CN(C)C(=O)CCc2nnc(-c3ccsc3)o2)c1 | -80
Cc1ccc([N+](=O)[O-])cc1N/C=C1\CCc2ccccc2C1=O | -163.2
CCCCSc1ncc(C(=O)OCC)c(N)n1 | -139.6
COc1cc(NC(=O)c2ccccc2Cl)ccc1NC(=O)c1ccco1 | -195
c1ccc(NC2=Nc3ccccc3CC2)cc1 | -179.3
COc1ccccc1C(=O)Nc1nnc(-c2ccco2)s1 | -168
CC(=O)Nc1ccc(OCc2cccc3ccccc23)cc1 | -
Cc1ccc(NC(=O)N2CCc3ccccc3C2)c(C)c1 | -75.5

Assay outcomes from PubChem BioAssay.
